For assay [1], the system named is Plasmodium falciparum Sir2 (PF13_0152, Sir2A). Put plainly: Plasmodium falciparum Sir2A binding compounds – biochemical, small-molecule microarray, 635 nm fluorescence, primary screen (AID 1098).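 Further: score merges spot fluorescence intensity with its signal-to-noise ratio.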 Particulars: fluorescence 635 nm, higher = more signal.
A short description of assay [2]: probe aDKK1 binding to arrayed compounds – biochemical, biotinylated probe, 635/667 nm fluorescence, primary screen (AID 1099).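 Further: score merges 667nm spot fluorescence with signal to noise across triplicate slides.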 Particulars: small-molecule microarray, higher = more signal.
Assay [3] in a line: probe aCHRDL2 binding to arrayed compounds – biochemical, biotinylated probe, 635/667 nm fluorescence, primary screen (AID 1100). Particulars: small-molecule microarray, higher = more signal.
The nature of assay [4]: change in splice reporter luminescence, either direction, cell-based, HEK293, spliceosome inhibition project, primary screen (AID 1101).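 Further: HEK293 cells carrying a splicing-competent luciferase reporter gene; test concentration not given here.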 Conditions: HEK293 splicing luciferase reporter, 24 h, higher = more signal, called active from +8 up or from −8 down.
Assay [5] deals with Fibroblast growth factor 10 (Homo sapiens) (UniProt O15520). Put plainly: compounds binding fibroblast growth factor 10 – biochemical, small-molecule microarray, 635 nm fluorescence, primary screen (AID 1102). Particulars: FGF10 binding, fluorescence 635 nm, higher = more signal.
Sequence of Fibroblast growth factor 10 (Homo sapiens) (O15520 whole entry, looked up): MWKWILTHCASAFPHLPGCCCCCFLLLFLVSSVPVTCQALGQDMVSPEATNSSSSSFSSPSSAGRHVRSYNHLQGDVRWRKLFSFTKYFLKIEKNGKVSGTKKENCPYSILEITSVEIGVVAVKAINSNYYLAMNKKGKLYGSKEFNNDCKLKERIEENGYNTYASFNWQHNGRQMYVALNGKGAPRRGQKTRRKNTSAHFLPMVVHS
Assay [6] deals with glycogen synthase kinase-3 (GSK3A per assay name; protocol says GSK3B). The experiment in a line: compounds binding glycogen synthase kinase-3 – biochemical, small-molecule microarray, 635 nm fluorescence, GSK3A, primary screen (AID 1103). Further: the record names both GSK3A and GSK3B. Conditions: fluorescence 635 nm, higher = more signal.
Assay [7] concerns the target Epidermal growth factor receptor (Homo sapiens) (UniProt P00533). Put plainly: compounds binding epidermal growth factor receptor – biochemical, small-molecule microarray, 635 nm fluorescence, primary screen (AID 1104).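 Further: score merges 667 nm emission intensity with spot signal to noise over triplicate slides.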 Particulars: EGFR binding, higher = more signal.
The target of assay [8] is Follistatin-related protein 3 (Homo sapiens) (UniProt O95633). The experiment in a line: compounds binding follistatin-related protein 3 – biochemical, small-molecule microarray, 635 nm fluorescence, primary screen (AID 1105).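 Further: score merges emission near 667 nm and signal to noise per printed spot across three slides.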 Conditions: FSTL3 binding, higher = more signal.
Sequence of Follistatin-related protein 3 (Homo sapiens) (O95633 whole entry, looked up): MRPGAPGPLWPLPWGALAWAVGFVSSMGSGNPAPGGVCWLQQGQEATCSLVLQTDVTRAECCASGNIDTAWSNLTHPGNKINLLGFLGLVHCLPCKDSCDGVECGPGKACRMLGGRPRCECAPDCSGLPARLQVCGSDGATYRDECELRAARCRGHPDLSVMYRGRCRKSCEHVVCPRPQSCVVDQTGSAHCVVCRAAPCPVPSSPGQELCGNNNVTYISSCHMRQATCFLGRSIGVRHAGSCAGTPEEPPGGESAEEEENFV
For assay [9], the target named is Dickkopf-related protein 1 (Homo sapiens) (UniProt O94907). The experiment in a line: small molecules binding DKK1 protein – biochemical, small-molecule microarray, 635 nm fluorescence scan, primary screen (AID 1106).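 Further: score merges emission near 667 nm with signal to noise over three replicate slides.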 Particulars: higher = more signal.
Sequence of Dickkopf-related protein 1 (Homo sapiens) (O94907 whole entry, looked up): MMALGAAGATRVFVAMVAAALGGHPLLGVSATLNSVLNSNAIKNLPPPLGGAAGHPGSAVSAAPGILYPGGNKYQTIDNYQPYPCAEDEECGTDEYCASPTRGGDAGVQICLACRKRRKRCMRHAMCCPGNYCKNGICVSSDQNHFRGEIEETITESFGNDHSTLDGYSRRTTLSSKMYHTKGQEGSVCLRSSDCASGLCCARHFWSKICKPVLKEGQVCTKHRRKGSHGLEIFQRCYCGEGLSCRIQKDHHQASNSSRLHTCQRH
Assay [10] has as its system Inhibin beta A chain (activin A). The experiment in a line: small molecules binding activin A – biochemical, small-molecule microarray, 635 nm fluorescence scan, primary screen (AID 1107).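 Further: mouse activin A protein probed at 4.33 µg/mL on printed slides; score merges bound-protein fluorescence near 667 nm with spot signal-to-noise.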 Particulars: INHBA, higher = more signal.
The subject of assay [11] is Human papillomavirus type 1a protein E7 (residues 44-93). The experiment in a line: small molecules binding HPV E7 44-93 – biochemical, small-molecule microarray, residues 44-93, 635 nm fluorescence, primary screen (AID 1108).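 Further: E7 fragment applied at 1 µg/mL in TBST for 1 h at 4 C; score combines spot fluorescence with its signal to noise ratio.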 Conditions: fluorescence 635 nm, higher = more signal.
Assay [12] is described as follows: hepatitis C replication reporter changes, two-sided – Huh7 cells, luciferase reporter, HCV replication inhibitor project, primary screen (AID 1109).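 Further: huh7 hepatoma cells harbouring a luciferase neomycin HCV replicon reporter; luciferase luminescence as measure of HCV replicon replication; test concentration not given here.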 Conditions: Huh7 HCV replicon luciferase reporter, 48 h; higher = more signal. A general note: Reporter assays use an easily measured gene product as a stand-in for the process of interest.
The target in assay [13] is Left-right determination factor 2 (Homo sapiens) (UniProt O00292). Put plainly: small molecules binding LEFTY2 protein – biochemical, small-molecule microarray, 635 nm fluorescence scan, primary screen (AID 1110). Particulars: higher = more signal.
Sequence of Left-right determination factor 2 (Homo sapiens) (O00292 whole entry, looked up): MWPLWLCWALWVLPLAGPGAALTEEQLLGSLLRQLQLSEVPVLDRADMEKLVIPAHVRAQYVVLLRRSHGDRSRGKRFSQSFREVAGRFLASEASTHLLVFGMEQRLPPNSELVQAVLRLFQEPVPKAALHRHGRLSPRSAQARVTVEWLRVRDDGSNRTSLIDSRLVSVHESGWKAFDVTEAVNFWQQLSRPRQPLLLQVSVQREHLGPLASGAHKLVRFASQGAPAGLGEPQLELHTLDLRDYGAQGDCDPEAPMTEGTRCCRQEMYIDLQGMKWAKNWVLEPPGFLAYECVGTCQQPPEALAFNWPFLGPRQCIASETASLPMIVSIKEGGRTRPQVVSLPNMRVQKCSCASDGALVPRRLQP
Assay [14] concerns the target Calmodulin-1 (Homo sapiens) (UniProt P0DP23). The experiment in a line: small molecules binding calmodulin-1 with EGTA – biochemical, small-molecule microarray, Cy5-labelled CALM1, profiling panel (AID 1111).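 Further: labelled calmodulin applied in Tris saline Tween buffer holding calcium plus EGTA and DTT.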 Conditions: Cy5-CALM1 binding fluorescence, higher = more signal.
The target is the same in assay [15]. Put plainly: small molecules binding Ca-loaded calmodulin-1 – biochemical, small-molecule microarray, Cy5-labelled CALM1, plus calcium, artefact control for SMM control-protein annotation, profiling panel (AID 1112).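 Further: score merges spot fluorescence with signal to noise from triplicate slides.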 Particulars: Cy5-CALM1 binding fluorescence, higher = more signal.
The nature of assay [16]: probe aWnt5a binding to arrayed compounds – biochemical, biotinylated probe, 635/667 nm fluorescence, primary screen (AID 1113).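 Further: score merges 667 nm fluorescence intensity with signal-to-noise per printed feature.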 Particulars: small-molecule microarray, higher = more signal.
A short description of assay [17]: probe aShh binding to arrayed compounds – biochemical, biotinylated probe, 635/667 nm fluorescence, primary screen (AID 1114).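 Further: probe is biotin-labelled aShh protein from a stem cell growth factor screen; measures binding of labelled protein to compounds printed on the slide; score merges feature fluorescence at 667 nm with signal-to-noise.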 Particulars: small-molecule microarray, higher = more signal.
The nature of assay [18]: probe aNog binding to arrayed compounds – biochemical, biotinylated probe, 635/667 nm fluorescence, primary screen (AID 1115).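 Further: probe is biotinylated aNog protein used at 0.15 µg/mL for 1 h at 4 C; z-score combines 667 nm fluorescence of each spot with its signal to noise.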 Particulars: small-molecule microarray, higher = more signal.
In assay [19] the target is Torsin-1A-interacting protein 1 (Homo sapiens) (UniProt Q5JTV8). Put plainly: compound microarray binding of lysate hLAP1 – cell lysate, small-molecule microarray, COS7 lysate, 635/667 nm fluorescence, primary screen (AID 1116). Conditions: 635 nm fluorescence, higher = more signal.
Sequence of Torsin-1A-interacting protein 1 (Homo sapiens) (Q5JTV8 whole entry, looked up): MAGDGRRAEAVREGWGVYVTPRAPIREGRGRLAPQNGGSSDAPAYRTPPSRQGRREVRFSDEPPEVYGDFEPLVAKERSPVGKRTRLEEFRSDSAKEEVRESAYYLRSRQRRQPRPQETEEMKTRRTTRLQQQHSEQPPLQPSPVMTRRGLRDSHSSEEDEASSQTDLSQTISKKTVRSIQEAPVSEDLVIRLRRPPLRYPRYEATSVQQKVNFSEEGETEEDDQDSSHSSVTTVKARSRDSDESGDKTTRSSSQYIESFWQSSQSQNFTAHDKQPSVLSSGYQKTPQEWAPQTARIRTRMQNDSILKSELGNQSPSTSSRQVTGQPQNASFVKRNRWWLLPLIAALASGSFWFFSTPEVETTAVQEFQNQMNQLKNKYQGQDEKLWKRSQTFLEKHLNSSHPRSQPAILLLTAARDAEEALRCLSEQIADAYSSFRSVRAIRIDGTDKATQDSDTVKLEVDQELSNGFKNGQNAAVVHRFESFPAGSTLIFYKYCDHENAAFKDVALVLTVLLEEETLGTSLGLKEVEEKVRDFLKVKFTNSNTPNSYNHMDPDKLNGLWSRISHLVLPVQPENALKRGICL
Assay [20] has as its target Alpha-bungarotoxin (Bungarus multicinctus) (UniProt P60615). The experiment in a line: compounds binding labelled alpha-BTX control protein – biochemical, small-molecule microarray, Alexa647 label, 635/667 nm fluorescence, artefact control for SMM control protein annotation, profiling panel (AID 1117). Particulars: alpha-BTX-A647 binding fluorescence, higher = more signal.

Calls of active or inactive are those of the source.

Sequence of Epidermal growth factor receptor (Homo sapiens) (P00533 whole entry, looked up): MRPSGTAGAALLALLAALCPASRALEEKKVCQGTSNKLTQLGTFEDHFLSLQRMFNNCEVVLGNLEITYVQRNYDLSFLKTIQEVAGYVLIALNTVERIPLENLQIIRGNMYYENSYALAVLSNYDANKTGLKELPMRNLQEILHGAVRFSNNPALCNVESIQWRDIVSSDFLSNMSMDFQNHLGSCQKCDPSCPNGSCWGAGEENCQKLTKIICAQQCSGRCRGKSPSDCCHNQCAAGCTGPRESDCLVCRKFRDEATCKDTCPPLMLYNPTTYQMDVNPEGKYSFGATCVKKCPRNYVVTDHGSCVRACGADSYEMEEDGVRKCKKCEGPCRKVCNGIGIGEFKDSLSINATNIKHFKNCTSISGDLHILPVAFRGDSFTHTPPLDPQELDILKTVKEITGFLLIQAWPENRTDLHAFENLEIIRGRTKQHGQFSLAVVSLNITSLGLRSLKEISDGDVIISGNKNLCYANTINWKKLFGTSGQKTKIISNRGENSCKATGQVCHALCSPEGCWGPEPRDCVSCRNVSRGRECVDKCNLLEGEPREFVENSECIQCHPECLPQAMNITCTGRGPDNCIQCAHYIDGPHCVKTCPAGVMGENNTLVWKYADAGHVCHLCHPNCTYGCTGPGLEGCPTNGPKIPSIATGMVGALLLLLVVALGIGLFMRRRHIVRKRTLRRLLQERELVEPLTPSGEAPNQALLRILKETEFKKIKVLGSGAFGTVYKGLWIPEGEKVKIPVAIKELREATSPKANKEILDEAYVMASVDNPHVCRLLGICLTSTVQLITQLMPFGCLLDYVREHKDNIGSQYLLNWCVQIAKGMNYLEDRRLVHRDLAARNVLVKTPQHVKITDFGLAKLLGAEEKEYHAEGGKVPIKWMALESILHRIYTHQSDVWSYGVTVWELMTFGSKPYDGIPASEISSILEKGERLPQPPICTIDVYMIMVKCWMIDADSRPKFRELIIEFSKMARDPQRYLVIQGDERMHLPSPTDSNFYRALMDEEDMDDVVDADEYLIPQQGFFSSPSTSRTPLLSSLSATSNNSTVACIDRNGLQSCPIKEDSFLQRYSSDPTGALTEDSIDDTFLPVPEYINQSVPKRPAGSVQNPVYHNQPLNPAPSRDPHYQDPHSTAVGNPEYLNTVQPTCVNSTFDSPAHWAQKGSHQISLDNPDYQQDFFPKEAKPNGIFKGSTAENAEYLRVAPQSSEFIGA
Sequence of Alpha-bungarotoxin (Bungarus multicinctus) (P60615 whole entry, looked up): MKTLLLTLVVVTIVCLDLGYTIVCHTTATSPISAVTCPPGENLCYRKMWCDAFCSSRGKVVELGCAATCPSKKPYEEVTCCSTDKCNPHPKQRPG

With `Cc1ccc([C@H]2C(C(=O)O)=C[C@@H](C(C)C)N2S(=O)(=O)c2ccc(C)cc2)cc1`, the composite z-score in assay [1] is 0.853; in assay [2] it was 0.309; in assay [3], 0.68; in assay [5], 0.265; in assay [6], 0.914; in assay [7], -0.206. In addition, the composite z-score in [8] was -0.103; in [9] it was -0.329; in assay [10], 0.479; in [11], 1.39; in assay [13], -0.448; in [14], 0.995. Also, the composite z-score is 0.237 in [15]; 0.0597 in assay [16]; -0.0769 in assay [17]; 0.129 in assay [18]; 0.984 in assay [19]; 0.11 in assay [20]. Moreover, the z-score is -0.349 (inactive) in [4] and 0.58 in assay [12].
In the case of `C=C(COC)C(=O)CC[C@@H](OC(=O)c1ccccc1-c1ccccc1C(=O)O)c1ccc(CO)o1`, the composite z-score in assay [1] was 1.51; in assay [2] it was -0.4; in assay [3], -0.69; in [5], 1.57; in assay [6], 0.464; in assay [7], 0.109. For the same compound, the composite z-score amounted to 0.399 in [8]; 1.14 in assay [9]; 0.466 in [10]; 0.512 in [11]; 1.01 in assay [13]; 1.63 in assay [14]. Further, the composite z-score is 0.417 in assay [15]; -0.256 in assay [16]; -0.34 in assay [17]; -0.251 in assay [18]; 0.709 in assay [19]; 0.206 in assay [20]. In addition, the z-score in [4] was -1.24 (inactive); in assay [12], -4.48.
For the compound `CCCC[C@H]1OB(O)C[C@H]2C1=C(C)Cn1c(=O)n(-c3ccccc3)c(=O)n12`, the composite z-score was 0.161 in [1]; -0.291 in assay [2]; -0.67 in assay [3]; 0.49 in [5]; 0.37 in assay [6]; 0.512 in assay [7]. Further, the composite z-score was 0.662 in assay [8]; 0.779 in [9]; 0.255 in assay [10]; 0.422 in [11]; 0.648 in assay [13]; -0.305 in assay [14]. For the same compound, the composite z-score in assay [15] was -0.406; in [16] it was -0.215; in assay [17] it was -0.0035; in assay [18] it was -0.426; in assay [19] it was 0.363; in [20], -0.149. Also, the z-score was -0.293 (inactive) in [4] and -0.759 in assay [12].
On to `O=C1c2ccccc2[C@@]2(Cc3ccccc3N(Cc3ccccc3)C2=O)[C@H](c2ccc(CO)cc2)N1Cc1ccccc1C(F)(F)F`, for which the composite z-score in [1] is 1.1; in [2] it was 0.0463; in assay [3] it was 0.847; in [5], -0.665; in [6], -0.866; in assay [7] it was -1.09. Besides, the composite z-score in assay [8] is -0.71; in [9] it was -1.38; in assay [10], 0.581; in [11] it was -0.648; in assay [13], -1.3; in assay [14] it was -0.457. In addition, the composite z-score is -0.176 in assay [15]; -0.157 in assay [16]; 0.0684 in assay [17]; 0.549 in [18]; 0.0154 in [19]; -0.32 in assay [20]. The z-score was 0.0517 (inactive) in assay [4] and -0.353 in assay [12].
In the case of `Cc1ccc(F)cc1S(=O)(=O)N[C@@H]1CCN(Cc2ccc(C(F)(F)F)cc2)C1`, the composite z-score was -0.245 in assay [1]; 0.735 in [2]; -0.565 in assay [3]; -0.425 in assay [5]; -1.41 in [6]; -0.444 in [7]. The composite z-score in assay [8] was -0.769; in assay [9], 0.0494; in assay [10] it was -0.127; in assay [11], -0.237; in [13], -0.0209; in assay [14] it was -1.3. Besides, the composite z-score in assay [15] is -0.904; in [16], -0.152; in [17], 0.0723; in assay [18] it was -0.311; in [19] it was -0.0249; in assay [20] it was -0.536. Further, the z-score in assay [4] is 0.169 (inactive); in assay [12], -2.01.

The values are drawn from PubChem BioAssay.
